This is one part of the list. Calls of active or inactive are those of the source. Rule as the data show it: active = inhibition mostly above about 35% (no sharp cut-off); inactive = mostly below about 32%.

Among the data in PubChem BioAssay AID651678 (Sanford-Burnham Center for Chemical Genomics, 2012) are inhibition values, retold here.

Sentrin-specific protease 1 (Homo sapiens), sequence (Q9P0U3 419-644 limits assumed): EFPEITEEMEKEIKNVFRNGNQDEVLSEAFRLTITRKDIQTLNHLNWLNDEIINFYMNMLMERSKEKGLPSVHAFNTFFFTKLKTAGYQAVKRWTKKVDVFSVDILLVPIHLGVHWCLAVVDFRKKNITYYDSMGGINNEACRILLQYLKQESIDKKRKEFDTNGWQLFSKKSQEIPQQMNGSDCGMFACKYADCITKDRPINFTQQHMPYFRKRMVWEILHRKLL

The experiment addresses Sentrin-specific protease 1 (Homo sapiens) (UniProt Q9P0U3). The experiment in a line: retest of SENP1 SUMO protease blockers – biochemical, FRET endpoint, single concentration, confirmation (AID 651678).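 Also: 0% = enzyme with DMSO and 100% = no enzyme control.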 Particulars: recombinant SENP1, CyPet-SUMO1-YPet FRET cleavage; at 10 µM; active compounds read high.
One may read the inhibition as the change of the read-out against control, counted positive when it falls. For the compound `Cc1cccc(C)c1Nc1c(-c2ccccc2O)nc2ncccn12`, the inhibition was 16.2% (inactive).

`O=C(CCN1C(=O)/C(=C/c2cccs2)SC1=S)NNC(=O)c1cccc(O)c1`: the inhibition is 66.9% (active).

Regarding `N/C(=N\OC(=O)N1c2ccccc2Sc2ccccc21)c1ccc(Br)cc1`, the inhibition is -2.12% (inactive).

Consider `COc1ccc(N2C(=O)C3C(C2=O)C(C(=O)c2ccccc2)N2CCCC32)cc1` (stereo unspecified), for which the inhibition is 36.9% (active).

As for `O=C1/C(=C/c2coc3ccc(O)cc3c2=O)SC(=S)N1c1ccccc1`, the inhibition was 3.85% (inactive).

`CCN(CC)S(=O)(=O)c1cc([N+](=O)[O-])ccc1N=Nc1c(O)n(C)c2ccccc12`: the inhibition is 10.5% (inactive).

For `COc1cc(/C=C2\CCCc3c2nc2ccccc2c3C(=O)O)cc(Cl)c1O`, the inhibition is 97.5% (active).

For `O=C1CC[C@@H]2CC3(C[C@@H]4CCN1[C@H]24)Nc1cc([N+](=O)[O-])ccc1NC3=NC1CCCCC1` (stereo partly specified), the inhibition was 21.6% (inactive).

Take `Cc1ccc(C(=O)N/N=C\c2cc(Br)c(Br)o2)cn1`: the inhibition was 11.3% (inactive).

`O=[N+]([O-])c1ccc(N=NNc2ccc([N+](=O)[O-])cc2)cc1`: the inhibition was 20.1% (inactive).

For the compound `O=C(NC(=O)c1ccccc1)Nc1ccccc1O`, the inhibition is 0.15% (inactive).

Take `O=C1C=C(c2cccc(Cl)c2O)C[C@@H](c2ccc(F)cc2)C1`: the inhibition was 94.1% (active).

In the case of `c1coc(-c2nc3nc4ccccc4n3nc2-c2ccco2)c1`, the inhibition was 19.4% (inactive).

As to `Cc1ccc2c(c1)nnc1nnc(SCC(=O)O)n12`, the inhibition is 71.8% (active).

Turning to `Cn1c(-c2sc3cc(C(F)(F)F)cnc3c2-c2ccccc2)n[nH]c1=S`, the inhibition was -1.85% (inactive).

Consider `Cc1cc(C(=O)N/N=C/c2ccc(N3CCOCC3)cc2)c(C)o1`, for which the inhibition is 29.1% (inactive).

For `Fc1cccc(Cc2c(-c3cccc(Cl)c3)nc3ccc(Br)cn23)c1`, the inhibition was 4.53% (inactive).

For `CCCCCn1nnnc1-c1nc2cc3ccccc3cc2[nH]c1=O`, the inhibition is 84.5% (active).

With `CCOC(=O)C1CCN(c2ncnc3c2c(-c2ccccc2)cn3-c2ccc(C)cc2)CC1`, the inhibition was 6.42% (inactive).

As to `CC(=O)c1cccc(-c2cnc3c(NC=O)cc(-c4ccc(N(C)C)cc4)cn23)c1`, the inhibition is 57.9% (active).

For the compound `COc1ccc(OC)c(C2C3=C(N=c4s/c(=C\c5cccc(O)c5)c(=O)n42)c2ccccc2CC3)c1` (stereo unspecified), the inhibition is 35.7% (inactive).
